hgDAF12 agonist = agonists of H. glycines DAF-12 nuclear receptor; HEK293 GAL4-hgDAF12 UAS-luciferase reporter, agonist luminescence; normalized to butyrate control; activation, % at 6.8 µM; 1.8% of 370,000 active; AID 687014;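 active means activation above a cutoff set at the mean of all screened compounds plus 3 SD, cut at about 10% in these data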
DAX1 inh-1 = inhibitors of DAX1 repression of SF-1 activated StAR promoter; 1.1% of 370,000 active; AID 652010; inhibition, % at 6.8 µM; HEK293T StAR-luciferase reporter, SF-1/DAX-1 repression relief;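 active means inhibition above the mean over all tested compounds plus 3 SD, cut at about 3.6% in these data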;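 further: higher inhibition means more luminescence from relief of DAX-1 repression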
DAX1 inh-2 = inhibits human nuclear receptor DAX1 | P51843 | HEK293 Gal4-DAX1 luciferase reporter, luminescence | inhibition, % at 6.75 µM | 0.99% of 340,000 active | AID 504766;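 active means inhibition above the mean over all tested compounds plus 3 SD, cut at about 4.2% in these data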;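 further: inhibition shows as a rise in luminescence from relieved DAX1 repression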
SMARCA2 activ = increases SMARCA2 function in MMTV reporter cells; MG213 cells, MMTV-luciferase reporter, dexamethasone, overnight; activation, % at 9.1 µM; 1% of 370,000 active; in the data active means activation above about 7.8%
ssDAF12 agonist = S. stercoralis DAF-12 activation, primary screen; HEK293 ssDAF-12/GRIP1 lit1-tk-luc reporter, luminescence; % of 3 µM dafachronic acid response; activation, % at 6.8 µM; 1% of 370,000 active; AID 652126;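 active means activation above the mean over all tested compounds plus 3 SD, cut at about 0.9% in these data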
hcDAF-12 act = activators of H. contortus DAF-12 nuclear receptor; HEK293 hcDAF-12 lit1-tk-luc reporter, luminescence; 0% DMSO, 100% Δ7-dafachronic acid; activation, % at 6.8 µM; 1.4% of 370,000 active;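 active means activation above the mean of all tested compounds plus 3 SD, cut at about 5.5% in these data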
DAX1 inh confirm = confirmation of human DAX1 (NR0B1) inhibitors; HEK293T StAR-promoter luciferase reporter, SF-1/DAX-1 repression; 87% of 2,400 active; shares compounds with DAX1 inh-1; inhibition, % at 6.8 µM;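 active means inhibition above the average of every tested compound plus 3 SD, cut at about 3.8% in these data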;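 further: active compounds raise luminescence by relieving repression of the StAR reporter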
Target sequence (P51843 whole entry, looked up): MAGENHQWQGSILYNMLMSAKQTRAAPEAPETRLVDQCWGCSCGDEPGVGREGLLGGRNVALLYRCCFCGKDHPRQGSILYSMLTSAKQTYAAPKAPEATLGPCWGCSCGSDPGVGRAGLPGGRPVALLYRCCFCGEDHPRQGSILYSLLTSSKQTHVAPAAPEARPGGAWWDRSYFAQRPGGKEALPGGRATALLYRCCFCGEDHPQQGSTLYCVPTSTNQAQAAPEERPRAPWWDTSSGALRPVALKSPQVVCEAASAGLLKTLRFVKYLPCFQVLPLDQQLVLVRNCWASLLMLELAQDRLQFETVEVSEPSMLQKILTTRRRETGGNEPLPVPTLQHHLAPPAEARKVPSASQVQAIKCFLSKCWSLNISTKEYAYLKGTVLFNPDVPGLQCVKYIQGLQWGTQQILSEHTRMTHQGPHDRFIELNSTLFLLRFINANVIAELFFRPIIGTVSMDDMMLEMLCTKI
SF1 mutant ctr = nonselective inhibitor or artifact in SF-1 mutant DAX1 counter-screen. shares compounds with DAX1 inh-1. HEK293 StAR-luciferase, SF-1 AF2 mutant, luminescence. inhibition, % at 6.8 µM. 78% of 2,400 active. AID 652136;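 active means inhibition above the mean of all tested compounds plus 3 SD, cut at about 3% in these data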
SMARCA2 conf = confirmation of SMARCA2 (BRM) function activators | shares compounds with SMARCA2 activ | MG213 cells, MMTV-luciferase with dexamethasone, luminescence, overnight; MG213 cells expressing E1A, Rb sequestered; DMSO wells 0%, reference activator 100% | activation, % at 9.1 µM | 30% of 3,500 active;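 active means activation above its plate's cutoff, the mean activation of tested wells plus 3 SD, cut at about 7.9% in these data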
GAL4-VP16 Luc = GAL4-VP16 reporter activation counter-screen; 41% of 3,500 active; shares compounds with SMARCA2 activ; activation, % at 9.1 µM; HEK293 GAL4-VP16 pG5luc reporter, luciferase luminescence; scaled: DMSO wells 0%, SAHA wells 100%;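 active means activation above the solvent-only control well mean plus 3 SD, averaged across control plates, cut at about 5.2% in these data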
LXRb hcDAF ctr = activates human LXR-beta, counter-screen for hcDAF-12 agonists; shares compounds with hcDAF-12 act; HEK293 Gal4-LXR tk-luc reporter, luminescence, 24 h; normalized: DMSO 0%, positive control 100%; activation, % at 6.8 µM; 3,400 tested, under 10 active;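 active means mean percent activation of the reporter above a cutoff set as the average over tested compounds plus their standard deviation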
hcDAF12 conf = confirmation of H. contortus DAF-12 agonists; shares compounds with hcDAF-12 act; HEK293 hcDAF-12 lit1-tk-luc reporter, luminescence; % of Δ7-dafachronic acid response; activation, % at 6.8 µM; 61% of 3,400 active; AID 743032;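 active means mean activation across triplicate tests above the threshold derived from the earlier primary screen, cut at about 5.5% in these data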
Numbers stand for hits; – = inactive; · = not tested or not shown. A selection: hits, their analogues and other compounds. The true share with any hit is near 4.8%.

SMILES	hgDAF12 agonist	DAX1 inh-1	DAX1 inh-2	SMARCA2 activ	ssDAF12 agonist	hcDAF-12 act	DAX1 inh confirm	SF1 mutant ctr	LXRb hcDAF ctr	hcDAF12 conf	others
CC(=O)c1cccc(Nc2c([N+](=O)[O-])c(=O)oc3ccccc23)c1	–	–	–	–	–	–	·	·	·	·
CN(C)c1ccc(/C=N/NC(=O)c2ccco2)cc1	14	4.6	–	–	1.2	10	14	7.1	–	–
Clc1ccccc1NN=Cc1ccccn1	19	8.0	–	–	1.0	13	7.6	4.7	–	9.6
Cc1ccc(O)c(-c2cc(-c3cccc(Br)c3)n[nH]2)c1	–	–	–	–	–	–	·	·	·	·
Cn1c(=NC(=O)COc2ccccc2)sc2ccccc21	13	4.7	4.7	–	–	7.9	7.5	5.1	–	–
Cc1cccc(/C=N/Nc2nncc3ccccc23)c1	18	14	–	12	–	12	12	4.9	–	12	SMARCA2 conf=14;GAL4-VP16 Luc=8.8
COC(=O)[C@H]1C[C@H](OC(=O)NC2CCCC2)[C@@]2(O)CN(S(=O)(=O)c3ccc(C)cc3)CC2[C@H]1C(=O)OC (some centres undefined)	–	–	–	–	–	–	·	·	·	·
O=C(Nc1ccc(C(=O)OC[C@@H]2CCCN3CCCC[C@H]23)cc1)c1cccc(Br)c1	–	–	–	–	–	–	·	·	·	·
N#Cc1ccc(/C=C(\C(=O)C(=O)O)c2ccc3ccccc3n2)cc1	15	6.8	6.0	–	1.2	10	8.2	4.4	–	8.9
Cc1cc(-c2nc3ccccc3s2)ccc1N	12	6.7	–	–	3.1	15	10	3.1	–	21
Cc1cc(C(=O)CSc2nnc(N)s2)c(C)n1Cc1cccs1	–	6.2	–	–	–	6.7	16	–	–	–
Oc1ccc(N=Nc2c(O)ccc3ccccc23)cc1	–	–	–	–	–	–	·	·	·	·
O=C(Nc1nc2ccc(Cl)cc2s1)C1CC1	–	–	–	–	–	–	·	·	·	·
C=CCn1c(=O)c(C(=O)Nc2ccccc2C(=O)OCC)c(O)c2ccccc21	–	–	–	–	–	–	·	·	·	·
OC1c2c(F)cccc2N=C2CCCCCN21 (centres undefined)	–	–	·	–	–	–	·	·	·	·
CCOC(=O)C1=CCC(c2cccc3ccccc23)N(S(=O)(=O)c2ccc(C)cc2)C1 (centres undefined)	–	–	·	–	–	–	·	·	·	·
COC(=O)[C@]12CCCCC=C1N(Cc1ccco1)C(=O)[C@H](CC(=O)N1CCN(C(=O)C3CC3)CC1)C2	–	–	·	–	–	–	·	·	·	·
CN(CCc1ccccc1)C(c1cc2ccccc2o1)c1nnnn1C(C)(C)C (centres undefined)	–	–	·	–	–	–	·	·	·	·
CC(C)c1ccc(-n2nc3ccc(N)cc3n2)cc1	15	5.1	–	–	2.2	9.8	14	7.8	–	18
CC1(C(=O)Nc2ccc3c(c2)OCCO3)CCC(=O)N1CCOc1ccccc1 (centres undefined)	–	–	·	–	–	–	·	·	·	·
CCOC(=O)C1(CC2CCCCO2)CCN(Cc2cn[nH]c2-c2cccc(F)c2)CC1 (centres undefined)	–	–	–	–	–	–	·	·	·	·
COc1cccc(-c2cn3nc4c(nc3n2)CCCC4)c1	·	·	–	·	·	·	·	·	·	·
O=C(NNC(=O)c1ccccc1F)c1cccc(S(=O)(=O)N2CCc3ccccc32)c1	–	–	–	–	–	–	·	·	·	·
COc1ccc(NC(=O)COC(=O)C2CC2)c(OC)c1	–	–	–	–	–	–	·	·	·	·
CCOC(CNC(=O)c1[nH]c(C(F)(F)F)nc1-c1ccccc1)OCC	–	–	·	–	–	–	·	·	·	·
SMILES	hgDAF12 agonist	DAX1 inh-1	DAX1 inh-2	SMARCA2 activ	ssDAF12 agonist	hcDAF-12 act	DAX1 inh confirm	SF1 mutant ctr	LXRb hcDAF ctr	hcDAF12 conf	others
COc1ccc(C2NC(=S)NC3=C2CCCC3=C2SCCS2)cc1 (centres undefined)	50	88	5.0	–	–	7.9	13	–	–	–
C(=Cc1nc2ccccc2o1)c1ccc2c(c1)OCO2	14	13	–	–	–	8.1	6.3	–	–	8.9
Oc1ccccc1/C=C/c1noc(-c2ccccc2O)n1	18	6.1	7.5	–	3.9	15	13	9.3	–	12
Cc1[nH][nH]c(=O)c1C(c1ccccc1[N+](=O)[O-])C(C#N)C#N (centres undefined)	–	–	–	–	–	–	·	·	·	·
Cc1cccc(-c2nnc(-c3cccc4ccccc34)o2)c1	11	5.4	6.4	–	1.2	7.0	10.0	8.5	–	8.7
COc1ccc(-c2nn(Cc3ccccc3)cc2C(=O)N2CCN(c3ncccn3)CC2)cc1	–	–	–	–	–	–	·	·	·	·
c1ccc(-c2cc3nc(NCc4cccs4)ccn3n2)cc1	12	7.8	·	–	–	10	16	8.1	–	6.6
COc1ccccc1N1CCN(S(=O)(=O)CCNC(=O)c2ccc(Br)o2)CC1	–	–	–	–	–	–	·	·	·	·
COc1ccc(-c2cc3c(nn2)-c2ccccc2C3=O)cc1	12	4.5	–	11	2.4	9.4	–	–	–	–	SMARCA2 conf=8.7;GAL4-VP16 Luc=5.2
COc1ccc(NC(=O)Nc2cc(C)ccn2)cc1	19	5.0	–	–	–	7.3	17	8.2	–	8.9
O=C(NC1CCCCC1)C1c2ccccc2OCC(=O)N1CCc1ccccc1 (centres undefined)	–	–	·	–	–	–	·	·	·	·
CCOc1ccc(N/C=C/C(=O)c2ccccc2)c([N+](=O)[O-])c1	–	7.5	–	–	–	11	–	–	–	–
Cc1cccc(NC(=O)c2cnc3sccn3c2=O)c1	13	6.5	–	–	0.9	6.9	12	4.4	–	13
COc1ccc(CN(C)C(=O)CCC(=O)N2CCN(S(=O)(=O)c3ccc(Cl)cc3)CC2)c(OC)c1	–	–	–	–	–	–	·	·	·	·
O=C(N/N=C/c1sc(=O)[nH]c1-[n+]1ccc2ccccc2c1)c1ccccc1[O-]	–	4.9	–	–	–	8.4	–	–	–	–
Cc1ccc(N=Nc2cc(C)ccc2N)cc1	17	4.7	–	–	2.8	20	18	8.1	–	22
